Measurements reported in PubChem BioAssay AID778 (Sanford-Burnham Center for Chemical Genomics, 2007).
The whole screen tested about 96,000 compounds, of which about 20,000 (21%) were called active.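 The calls were made as follows: active = CYP2C19 inhibition above a set limit at 5 µM in the primary screen (cut at about 50% in these data); inactive = the rest.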 Only a sample is shown.

Target: Cytochrome P450 2C19 (Homo sapiens) (UniProt P33261)
Test: blockers of cytochrome P450 2C19 activity – biochemical, luminescence, ADME assay, primary screen (AID 778);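 also: plate controls were negative control wells for no effect and 2.5 mM tranylcypromine positive control for full effect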
Details: CYP2C19 Supersomes, luciferin-H EGE luminescence, 30 min; at 5 µM; hits give high values

Sequence of Cytochrome P450 2C19 (Homo sapiens) (P33261 whole entry, looked up): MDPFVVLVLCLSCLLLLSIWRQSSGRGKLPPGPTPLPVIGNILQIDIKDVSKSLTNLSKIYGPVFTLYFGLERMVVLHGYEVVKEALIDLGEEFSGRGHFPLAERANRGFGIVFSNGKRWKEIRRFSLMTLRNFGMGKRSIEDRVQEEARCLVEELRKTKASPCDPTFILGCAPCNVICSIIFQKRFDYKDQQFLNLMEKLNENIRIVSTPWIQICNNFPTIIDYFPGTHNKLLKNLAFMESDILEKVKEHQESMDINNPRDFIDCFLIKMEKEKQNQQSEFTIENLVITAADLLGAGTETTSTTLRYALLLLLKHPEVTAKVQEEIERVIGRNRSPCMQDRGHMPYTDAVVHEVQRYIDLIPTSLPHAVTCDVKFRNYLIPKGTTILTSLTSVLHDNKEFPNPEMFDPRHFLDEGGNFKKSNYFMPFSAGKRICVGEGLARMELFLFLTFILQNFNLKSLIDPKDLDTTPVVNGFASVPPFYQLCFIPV

| Structure (SMILES) | inhibition |
| --- | --- |
| COc1ccc2c(c1)CCc1c(C(=O)N3CCCC3)noc1-2 | 4.9% (inactive) |
| CCOC(=O)CNC(=O)CSc1nnc(-c2cccc(OC)c2)n1CC | 20.1% (inactive) |
| CCOc1ccc(C(O)Cn2c(=N)n(CCN3CCCCC3)c3ccccc32)cc1 (centres undefined) | 9.8% (inactive) |
| CNC(=O)c1nnn(-c2ccccc2)c1C(=O)NC | -4% (inactive) |
| O=C(Nc1ccccc1C(F)(F)F)c1cc(-c2ccc(O)cc2)on1 | 6.8% (inactive) |
| COc1ccc(C(=O)CSc2nnc(COc3ccccc3)n2Cc2ccco2)cc1 | 35% (inactive) |
| O=C(OCc1cc2ccccc2[nH]c1=O)c1cccnc1 | 25.1% (inactive) |
| COc1cc(OC)c(-n2c(C)cc(C=O)c2C)cc1Cl | 93.2% (active) |
| COc1ccc(Cc2nnc(SC)[nH]c2=O)cc1 | -4.5% (inactive) |
| O=c1cc(CO)oc(CN2CCC(Cc3ccccc3)CC2)c1O | 15.2% (inactive) |
| O=C(CN1CCSCC1)N/N=C/c1ccc(F)cc1F | 3.1% (inactive) |
| O=c1[nH]nc(Cc2ccccn2)c2ccccc12 | -0.8% (inactive) |
| O=C(N/N=C/C=C/c1ccccc1)C1CC1(c1ccccc1)c1ccccc1 (centres undefined) | -19.2% (inactive) |
| CC(C)C(=O)OCC(=O)Nc1ccc2c(c1)CCC2 | 16.8% (inactive) |
| Fc1ccccc1COc1ccccc1CNCc1ccncc1 | 96.3% (active) |
| O=C(/C=C\NCC(=O)c1ccccc1)c1ccccc1 | 46.4% (inactive) |
| C=CCn1c(=O)c2ccccc2n2c(SCC(=O)N3CCCc4ccccc43)nnc12 | 36.5% (inactive) |
| COc1ccc(-c2nnc(SC(=O)N3c4ccccc4Sc4ccccc43)o2)cc1 | 11.9% (inactive) |
| O=C1NC(c2ccncc2)Nc2sc3c(c21)CCCC3 (centres undefined) | 82.8% (active) |
| COc1ccccc1N1CCN(C(=O)Cn2nnc(-c3cccs3)n2)CC1 | 46.2% (inactive) |
| CCN(CC)c1ccc2oc(=O)c(C)nc2c1 | 18.7% (inactive) |
| COc1ccc(N=Cc2c(O)[nH]c3ccccc23)cc1OC | 32.9% (inactive) |

| Structure (SMILES) | inhibition |
| --- | --- |
| CC(=O)c1cc(NC(=O)c2ccccc2)c(=O)oc1/C=C/N(C)C | 0.3% (inactive) |
| Cc1ccccc1-c1nnn(CC(=O)c2ccc(S(=O)(=O)N3CCCC3)cc2)n1 | 14.5% (inactive) |
| COc1cccc(-c2cc3nc4c(c(N5CCC6(CC5)OCCO6)n3n2)CCCC4)c1 | 24.8% (inactive) |
| CCOc1ccc(NC(=O)CN(C)CC(=O)Nc2cccc(Cl)c2C)cc1OCC | 21.6% (inactive) |
| CC1(C)Oc2ccc(C(=O)N3CCOCC3)cc2N(CC(=O)Nc2ccccc2)C1=O | 30.3% (inactive) |
| O=C1C2C3C=CC(C4CC34)C2C(=O)N1/N=C/c1ccc(-c2ccccc2[N+](=O)[O-])o1 (centres undefined) | 72.2% (active) |
| O=C(CN1CCN(C(=O)c2cccc(F)c2)CC1)Nc1ccccc1F | 42.8% (inactive) |
| Cc1ccc(C(=O)N/C(=C/C=C/c2ccccc2)C(=O)NCc2ccco2)cc1 | 50.8% (active) |
| Cc1nnc(NCCO)c2ccccc12 | 7.5% (inactive) |
| COc1ccc(NC(=O)c2cccc(NC(=O)c3ccco3)c2)c(OC)c1 | 15.1% (inactive) |
| CN(C(=O)CSc1nnc(N)s1)c1c(N)n(Cc2ccccc2)c(=O)[nH]c1=O | -3.1% (inactive) |
| CCCc1nc2ccccc2c(C(=O)OCC(=O)c2ccc3c(c2)NC(=O)CO3)c1CC | -9.7% (inactive) |
| COCCn1c(=O)[nH]c2cc(C(=O)NCc3cccnc3)ccc2c1=O | 3.1% (inactive) |
| COc1ccc(C(=O)c2oc3ccc(Br)cc3c2NC(C)=O)cc1 | -4% (inactive) |
| O=C(Nc1nc(-c2ccc3c(c2)OCO3)cs1)c1ccncc1 | 63.2% (active) |
| CC(C)CNC(=O)C1CCCN(S(=O)(=O)c2ccc(-n3cnnn3)cc2)C1 (centres undefined) | -17.5% (inactive) |
| CC(=O)c1ccc(Cc2ncc(C(F)(F)F)cc2Cl)s1 | 16.5% (inactive) |
| Cn1c(Cn2nnc3ccccc32)nnc1SCC(=O)c1ccccc1F | 7.9% (inactive) |
| COC(=O)c1ccc(C(=O)Nc2cc(Cl)ccc2Cl)cc1NC(=O)c1ccccc1C | 4.7% (inactive) |
| Cc1nc(SCC(=O)N2CCc3ccccc3C2)c2c(C)c(C)sc2n1 | 20% (inactive) |
| Cc1cc(NC(=O)/C=C/C(=O)N(c2ccccc2C)C(C(=O)NC2CCCC2)c2ccc(F)cc2)no1 (centres undefined) | 10.8% (inactive) |
| C#CCN1C(=O)C(O)(CC(=O)c2cc(OC)ccc2OC)c2ccccc21 (centres undefined) | 51.5% (active) |

| Structure (SMILES) | inhibition |
| --- | --- |
| O=C1Nc2cc(Cl)c(Cl)cc2N(O)N1c1cc(Cl)cc(Cl)c1 | -1.7% (inactive) |
| Cc1ccc(-c2ccc(=O)n(CC(=O)NCCCN3CCCCC3)n2)cc1 | 6.9% (inactive) |
| COc1cccc(C2/C(=C(/O)c3ccncc3)C(=O)C(=O)N2CCCN(C)C)c1 (centres undefined) | -12.6% (inactive) |
| CCn1c(SCC(=O)c2ccc(Cl)s2)nnc1-c1cccs1 | 94.2% (active) |
| CCOc1ccc(S(=O)(=O)NCCSc2ccccc2)cc1 | 98.7% (active) |
| CCC(c1nnnn1C1CCCC1)N1CCN(C(=O)c2ccco2)CC1 (centres undefined) | 61.3% (active) |
| CN1C(=O)c2ccc(NC(=O)C3CCCCC3)cc2C1=O | -0.4% (inactive) |
| O=C(CCCN1C(=O)c2cccc3cccc(c23)C1=O)N1CCN(Cc2ccc3c(c2)OCO3)CC1 | 78.8% (active) |
| Cc1ccc(OC(=O)c2ccccc2C(=O)OCC(F)(F)C(F)F)cc1 | 88.6% (active) |
| CCn1c(=N)c(S(=O)(=O)c2ccc(F)cc2)cc2c(=O)n3ccccc3nc21 | 69.6% (active) |
| CC(=O)c1c(N2CCOCC2)nc(=S)n(Cc2ccccc2)c1C | 12.8% (inactive) |
| CC(CC(=O)Nc1cc(C(F)(F)F)ccc1Cl)c1ccccc1 (centres undefined) | 61% (active) |
| O=C1CC(Sc2ncn[nH]2)C(=O)N1c1ccccc1 (centres undefined) | 14.1% (inactive) |
| CC(NC(=O)COc1ccccc1)C(=O)NC1=NCCS1 (centres undefined) | 10.5% (inactive) |
| CC(C)(C)c1csc(NC2=NS(=O)(=O)c3ccccc32)n1 | 0.4% (inactive) |
| Cc1ccc(S(=O)(=O)N(C)CC(=O)N2CCc3ccccc32)cc1 | 9.1% (inactive) |
| CN1C(=O)CC(N2CCN(c3ccccn3)CC2)C1=O (centres undefined) | 17.8% (inactive) |
| Cc1ccn2cc(C(=O)NC3CCN(Cc4ccccc4)CC3)nc2c1 | 11.4% (inactive) |
| CCOC(=O)CC1=CC(=O)Nc2ccccc2N1 | 12.4% (inactive) |
| Cc1ccccc1OCC(=O)Nc1ccc(N2CCN(C(=O)C(C)C)CC2)c(Cl)c1 | 42.7% (inactive) |
